Measurements: PubChem BioAssay AID588763 (NMMLSC, 2011)
Potency and affinity values are given separately. Calls of active or inactive are those of the source. How the calls were made is not given here.

Molecular target: Beta-2 adrenergic receptor (Homo sapiens) (UniProt P07550)
Experiment: beta2AR agonists driving receptor internalization, dose response, cell-based, FAP fluorogen, flow cytometry, cherry pick 1 (AID 588763)
Conditions: AM2.2-beta2AR cells, 90 min; series mostly up to 33 µM; activation (receptor internalization): at the top concentration

Chain of Beta-2 adrenergic receptor (Homo sapiens) (P07550 whole entry, looked up): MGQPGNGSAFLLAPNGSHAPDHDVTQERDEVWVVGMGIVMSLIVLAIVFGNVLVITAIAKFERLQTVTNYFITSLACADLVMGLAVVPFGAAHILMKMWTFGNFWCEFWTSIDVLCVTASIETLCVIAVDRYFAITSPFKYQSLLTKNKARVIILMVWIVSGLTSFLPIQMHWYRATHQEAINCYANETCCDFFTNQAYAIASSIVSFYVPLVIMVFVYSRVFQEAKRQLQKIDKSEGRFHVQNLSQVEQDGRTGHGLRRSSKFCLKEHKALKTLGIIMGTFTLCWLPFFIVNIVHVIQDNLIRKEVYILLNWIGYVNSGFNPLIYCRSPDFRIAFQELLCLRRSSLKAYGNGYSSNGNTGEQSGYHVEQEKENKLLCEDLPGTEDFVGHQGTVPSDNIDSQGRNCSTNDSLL

Activation (receptor internalization), inactive:
COc1ccc(-n2nc3c(N4CCC(C(=O)NCc5ccco5)CC4)nnc(C)c3c2C)cc1 11%
CCOC(=O)C1CCN(C(=O)COC(=O)c2ccccc2C(=O)c2ccc(Cl)cc2)CC1 27.5%
Cc1cc(S(=O)(=O)N2CCOCC2)ccc1OCC(=O)Nc1ccccc1F -7.22%
CCOc1ccc(CNC(=O)C2CCN(c3nnc(C)c4c(C)n(-c5ccc(C)cc5)nc34)CC2)cc1 65.3%
CCN(CC)CCNc1ncnc2c1sc1nc(N3CCCC3)c3c(c12)CC(C)(C)OC3 69.5%
COc1ccc(S(=O)(=O)N(C)CC(=O)N2CCN(c3ccccc3)CC2)cc1 -25.8%
O=C1CN(S(=O)(=O)c2cccc(Cl)c2Cl)c2ccccc2N1 41.8%
N=c1n(Cc2ccc(Cl)cc2)c2ccccc2n1CC(O)COc1ccccc1 (stereo not drawn) 88.3%
COC(=O)c1ccc(CNC(=O)c2cc(COc3cncc(Cl)c3)on2)cc1 4.05%
COc1ccc(CCNCC(O)c2ccccc2)cc1 (stereo not drawn) -0.216%
COc1ccccc1N1CCN(C(=O)CN(C)S(=O)(=O)c2ccc(C)cc2)CC1 50.6%
Cc1cccc(CN2CCC(Oc3ccc(C(=O)N4CCCCC4)cc3)CC2)c1 13.5%
O=C(Nc1cccc(-c2nc3cccnc3s2)c1)C1c2ccccc2Oc2ccccc21 87.7%
COc1ccccc1-c1cc(C(F)(F)F)nc(S(=O)(=O)CCCC(=O)N2CCOCC2)n1 38.6%
Cc1ccc(-c2nc(NC(=O)c3cc(C(C)(C)C)nn3C)sc2C)cc1Cl 14.2%
COc1cc(CNCCc2ccc(S(N)(=O)=O)cc2)ccc1OCc1ccc(Cl)cc1 46.7%
COc1ccc(OC)c(C(=O)NC(CC(N)=O)c2ccc(N3CCN(c4ccccn4)CC3)c([N+](=O)[O-])c2)c1 (stereo not drawn) 9.33%
COc1ccc(C(=O)Nc2nc3cc4c(cc3s2)OCCO4)c(OC)c1 61.6%
Cc1ccc(OCC(O)Cn2c(=N)n(Cc3ccccc3)c3ccccc32)cc1 (stereo not drawn) 45.7%
COc1ccc(Cl)c(NC(=O)Cn2nnc(-c3ccccc3N)n2)c1 7.97%
CCOc1cccc(CN2CCC(Oc3ccc(C(=O)N4CCCC4)cc3)CC2)c1 -17.1%
CC(NC(=O)c1cc(COc2ccc3ncccc3c2)on1)c1ccc(F)cc1 (stereo not drawn) 27.1%
N=c1n(CC(=O)c2ccc([N+](=O)[O-])cc2)c2ccccc2n1Cc1ccc(Cl)cc1 103%
CCCCn1c(=N)n(CC(=O)c2ccc(Br)s2)c2ccccc21 98.7%
COC(=O)c1ccccc1NC(=O)COc1ccc(S(=O)(=O)N2CCCC2)cc1C 6.72%
Cc1ccc(S(=O)(=O)c2ccc([N+](=O)[O-])o2)cc1 -470%
CC(=O)Nc1ccc(CN2CCC(Oc3ccc(C(=O)N4CCCC4)cc3)CC2)cc1 -1.14%
COc1ccccc1C(=O)Nc1ccc2oc(-c3ccc(F)cc3)nc2c1 -9.56%
COc1ccc(-c2nc(NC(=O)c3cc(C(C)(C)C)nn3C)sc2C)cc1 33.8%
O=C(Nc1ccc(-c2cccc(F)c2)cc1)C1CCCN(Cc2ccccn2)C1 (stereo not drawn) 15.9%
O=C(COc1ccc(S(=O)(=O)N2CCOCC2)cc1)Nc1ccc(Br)cc1 -5.92%
O=C(NC1CCc2ccccc21)c1cc(COc2cncc(Cl)c2)on1 (stereo not drawn) 3.55%
COc1ccc(NC(=O)Cn2nnc(-c3ccccc3NC(=O)C3CC3)n2)cc1 -26.4%
